# RORgamma inh: inhibitors of mouse ROR gamma transcriptional activity; Drosophila S2 Gal4-RORgamma UAS-luciferase reporter, 20 h; actives 5.4% (n = 310,000); Potency, µM (titrated, usually from 53.6 µM), most hits filed as inhibitors; P51450; note: nearly all actives have a fitted effect of over 60% in size
# Target sequence (P51450 whole entry, looked up, the tested form may be a part): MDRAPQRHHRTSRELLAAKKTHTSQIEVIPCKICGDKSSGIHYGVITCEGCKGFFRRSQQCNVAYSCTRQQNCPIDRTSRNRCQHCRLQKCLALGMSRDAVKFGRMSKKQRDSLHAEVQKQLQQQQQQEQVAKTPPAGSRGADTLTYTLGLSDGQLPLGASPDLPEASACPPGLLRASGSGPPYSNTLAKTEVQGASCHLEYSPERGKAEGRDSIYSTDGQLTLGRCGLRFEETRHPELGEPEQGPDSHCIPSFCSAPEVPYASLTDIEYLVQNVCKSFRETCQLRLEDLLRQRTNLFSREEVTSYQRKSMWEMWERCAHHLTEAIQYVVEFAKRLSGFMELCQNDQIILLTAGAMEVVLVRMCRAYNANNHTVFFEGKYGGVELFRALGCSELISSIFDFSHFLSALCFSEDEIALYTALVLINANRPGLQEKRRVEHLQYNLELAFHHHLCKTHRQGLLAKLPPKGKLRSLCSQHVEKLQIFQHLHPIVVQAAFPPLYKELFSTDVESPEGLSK
#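 Drosophila S2 cells stably expressing Gal4-DBD/mouse RORγ fusion under metallothionein promoter plus UAS-luciferase; compound 1 h, then 700 uM CuSO4 induction for 20 h at ambient temperature; inhibition read as reduced luminescence.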
# BRCA1 expr up: activators of BRCA1 expression; MCF7-BRCA1-FFLuc reporter, luminescence, 48 h; response scale: scaled: vehicle 0%, 10 µM genistein 100%; Potency, µM (series often up to 46.1 µM), hits mostly activators; actives 1.1% (n = 380,000); AID 624202; note: nearly all actives have a fitted effect of over 80% in size
#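 MCF7 cells carrying a BRCA1-firefly luciferase reporter (2000 cells/well, phenol-red free MEM) were attached for 2 h at 37 °C, then given compounds for 48 h. Luminescence was read 15 min after luciferase reagent; activity normalized to genistein (10 microM) and DMSO.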
# VP16 counter: Gal4-VP16 reporter inhibition counter-screen. actives 3.5% (n = 310,000). Drosophila S2 Gal4-VP16 UAS-luciferase, luminescence, 20 h. Potency, µM (doses to about 53.6 µM), actives largely listed as inhibitors. AID 2546;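 note: Gal4-VP16 expression switched on by copper sulfate through the metallothionein promoter; nearly all actives have a fitted effect of over 50% in size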
# p53 reactivation: re-activators of mutant p53 | H1299 p53-A138V BP100-luciferase reporter, luminescence, 24 h | Potency, µM (doses to about 92.2 µM), most hits filed as activators | actives 0.063% (n = 320,000) | AID 504706; note: nearly all actives have a fitted effect of over 45% in size
#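 p53-null H1299 cells stably carrying temperature-sensitive p53-A138V and a BP100-luciferase reporter were pinned with compounds (4-point, 1:5 series) and held 24 hrs at 37 deg C. Luminescence was read 10 min after detection reagent.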
# ELG1 repair inh: blocks ELG1-dependent DNA repair in HEK293T cells | HEK293T ELG1-luciferase reporter, luminescence, 16 h; DNA damage induced by 5-fluorouridine | Potency, µM (series often up to 46.1 µM), most hits filed as inhibitors | actives 2.3% (n = 330,000) | AID 504467; note: nearly all actives have a fitted effect of over 55% in size
#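 5-Fluorouridine DNA damage + compound/DMSO, 2,000 cells/well, 16 h, 37 °C/5% CO2. ONE-Glo, 30 min RT, luminescence. Readout = decrease in reporter signal.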
# Giardia kill: Giardia lamblia killing. Giardia lamblia trophozoite viability. activity change, % at 7.66 µM, hits read low. actives 0.15% (n = 340,000); in the data active = activity change below about -80%; inconclusive = between about -30% and that limit;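 note: parasites exposed to compound for two days anaerobically before the ATP read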
#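 Luminescence from cellular ATP indicates surviving trophozoites (100 cells/well) following 48 hrs anaerobic compound treatment at 37 deg C; signal develops 15-30 min at room temperature.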
# Hits are given with their value; 0 = inactive; ? = inconclusive; - = no result shown; [ ] = dose if it differs, or a comment. Rows were chosen to be rich in hits. Some 7.6% of all compounds tested hit in one or more screens of this group. Unless noted, calls come from the whole dose curve; as a rule, active = well fitted curve in the direction sought with a large enough effect; inconclusive = small, poorly fitted or top-dose-only effect, or another doubt; inactive = no such curve, though single readings can be large; an effect the other way counts as inactive or inconclusive.
SMILES,RORgamma inh,BRCA1 expr up,VP16 counter,p53 reactivation,ELG1 repair inh,Giardia kill
CCNC(=S)NNC(=O)CCc1nc2cc(Cl)ccc2n(Cc2ccccc2)c1=O,6.31µM,0,0,0,0,0
COc1ccc(C2SCCN2S(=O)(=O)c2ccc(NC(C)=O)cc2)cc1OC (centres undefined),?,0,0,0,?,0
COc1ccc2c(c1)c(CC(=O)Nc1cc(C)ccc1C)c(C)n2C(=O)c1ccc(Cl)cc1,0,0,0,0,?,0
COc1cccc(-c2csc(N3CCN(CC(=O)Nc4ccc5c(c4)OCO5)CC3)n2)c1,0,0,0,0,?,0
CC1(C)Cc2c(sc3c2c(=N)n(Cc2ccco2)c(=O)n3CC(=O)Nc2ccccc2)CO1,0,0,0,0,9.2µM,0
CCCSCCCNC(=O)Cn1nc(CC)n2c(cc3c(OC)cccc32)c1=O,0,0,0,0,0,0
Cn1nc(C(=O)NCc2cccc(F)c2)cc1C(=O)NCc1cccc(F)c1,-,0,-,0,11.6µM,0
Cc1ccc(C2=NOC(=O)/C2=C\C=C\c2ccccc2)cc1,14.1µM,0,?,0,?,0
O=C(Nc1cccc(C(=O)NC2CC2)c1)c1ccc(Cl)c(S(=O)(=O)N2CCOCC2)c1,-,0,-,0,13µM,0
COc1ccc2cc(CN(CC3CCCO3)S(=O)(=O)c3ccc(C(C)=O)cc3)c(=O)[nH]c2c1 (centres undefined),0,0,0,0,?,0
O=C(Nc1oc2ccccc2c(=O)c1-c1ccc2c(c1)OCO2)c1ccco1,-,0,-,-,-,-
CCOc1ccccc1NC(=O)C(=O)CC(=O)c1cccc(OC)c1,3.5µM,0,7.9µM,0,0,0
COc1ccc(CNC(=O)C(C#N)c2nc3ccccc3nc2N2CCN(C)CC2)cc1 (centres undefined),0,0,0,0,0,0
O=[N+]([O-])c1cccc(S(=O)(=O)Nc2nc3ccccc3nc2Nc2cccc(S(=O)(=O)N3CCCCC3)c2)c1,?,0,11µM,0,2.1µM,0
O=C(NC(=S)NCCc1ccccc1)c1ccco1,6.3µM,0,?,?,?,0
COCCNc1oc(/C=C/c2ccccc2OC)nc1S(=O)(=O)c1ccccc1,?,0,0,0,10.3µM,0
CC1=N/C(=C\c2ccc([N+](=O)[O-])cc2)C(=O)N1c1cc(Cl)ccc1C,0,0,0,0,0,0
O=C(N/N=C/c1ccc[nH]1)c1ccc(COc2cccc3cccnc23)cc1,12.6µM,0,14.1µM,0,?,0
Cc1ccccc1OCC(=O)Nc1ccc2c(c1)C(=O)c1ccccc1C2=O,0,5µM,0,0,?,0
COC(=O)C1=C(C)NC(=O)C1(NC(=O)c1ccccc1C)C(F)(F)F (centres undefined),-,0,-,-,-,-
Cc1ccc(-c2nnc(NCCCO)c3ccccc23)cc1,0,0,0,0,0,0
Cc1cc(C)c(C(=O)/C=C/c2ccco2)c(=O)[nH]1,0,0,0,0,0,0
Cc1ccccc1OCC(=O)Nc1cccc(C(=O)O)c1,2.5µM,0,6.3µM,0,?,0
Cc1cc(C)cc(NC(=S)NCc2ccc3c(c2)OCO3)c1,-,0,-,-,-,0
C=CCn1c(SCC(=O)N2CCOCC2)nc2sc3c(c2c1=O)CCCC3,0,0,0,0,18.4µM,0
SMILES,RORgamma inh,BRCA1 expr up,VP16 counter,p53 reactivation,ELG1 repair inh,Giardia kill
O=C(NCCc1ccccc1)c1ccc(-c2ccccc2C(F)(F)F)o1,0,0,0,0,0,0
O=C(COC(=O)c1cc([N+](=O)[O-])ccc1N1CCOCC1)Nc1cc(F)ccc1F,-,0,-,0,23µM,0
CC(C)C[C@H](NC(=O)c1[nH]cnc1C(=O)N[C@@H](C)C(=O)OC(C)(C)C)C(=O)OCc1ccccc1,16µM,0,?,0,0,0
CC(C)C(C(=O)O)N1C(=O)/C(=C/C=C/c2ccco2)SC1=S (centres undefined),0,0,0,0,0,0
COC(=O)c1cccc(NC(=O)C23CC4CC(C2)CC(n2cncn2)(C4)C3)c1,0,0,0,0,0,0
COc1ccccc1NC(=O)COC(=O)/C=C/c1cccs1,-,0,-,0,0,0
CCOC(=O)Cn1c2c(c(=N)c3c1CCC3)CCC2,0,0,0,0,?,0
CN(C)/C=C1\C(=O)ON=C1c1ccccc1,0,0,0,0,0,0
Cc1cc(C(F)F)n2nc(C(=O)Nc3ccccc3F)nc2n1,0,0,0,0,0,0
Cc1csc(NC(=O)c2ccc(C)c([N+](=O)[O-])c2)n1,?,0,14µM,-,?,0
CCN(CC)S(=O)(=O)c1ccc(N2CC(C(=O)N3CCOCC3)CC2=O)cc1 (centres undefined),-,0,-,0,0,0
COc1ccc(C(=O)NCC(=O)Nc2ccccc2)cc1OC,0,0,0[0.365 µM],0,0,0
CC(C)(C)C(=O)NCCCc1nc2ccccc2n1CCCOc1ccc(Cl)cc1,0,0,0,0,23µM,0
O=C(Nc1nnc(-c2ccco2)o1)C1CC1,10µM,0,?,0,0,0
Cc1csc(N(C(=O)c2cccc(S(=O)(=O)N3CCCC3)c2)c2ccccc2)n1,0,0,0,0,20.6µM,0
Cc1cc(C)n2c(Nc3ccc4c(c3)OCCO4)c(C(C)C)nc2n1,-,0,-,-,-,-
Cc1cccc(NC(=O)CCCn2c(=S)[nH]c3ccccc3c2=O)c1,11µM,0,0[10 µM],0,0,0
Cc1cccc(-n2ccnc2SCC(=O)Nc2nc3ccccc3s2)c1,-,0,-,-,-,-
CC(C)Cn1c(CCCNC(=O)c2ccc(F)cc2)nc2ccccc21,0,0,0,0,0,0
Cc1ccc(NC(=S)NCc2ccccc2)c(C)c1,5.01µM,0,7.08µM,-,?,0
CCOc1cc(CNc2ccc(N3CCCCC3)cc2)cc(Br)c1OCC(=O)NC(C)(C)C,0,0,0,0,0,0
CCOCCCn1c(=S)[nH]c2cc(C(=O)N3CCN(C4CCCCC4)CC3)ccc2c1=O,0,0,0,0,0,0
CCc1nc2ccc(C(=O)N3CCN(c4ccccc4)CC3)cn2c1N(C)CCCc1ccccc1,-,0,-,-,-,-
CN(C)S(=O)(=O)c1ccc(C(=O)Nc2nc(-c3cccs3)cs2)cc1,0,0,0,0,12µM,0
Cc1cc(NC(=O)CS(=O)(=O)c2cn(Cc3cccc(F)c3)c3ccccc23)no1,0,0,0,0,21µM,0
SMILES,RORgamma inh,BRCA1 expr up,VP16 counter,p53 reactivation,ELG1 repair inh,Giardia kill
CC(C)C[C@H](NC(=O)c1nc[nH]c1C(=O)N1CCC(C)CC1)C(=O)OCc1ccccc1,?,0,?,0,0,0
CCc1ccccc1NC(=S)N1CCN(c2ccccc2F)CC1,7.08µM,0,?,0,0,0
O=C(Cc1noc2ccccc12)Nc1ccc2ccccc2c1,?,?,0,?,?,0
COc1ccccc1N(C)S(=O)(=O)c1ccc(C(=O)Nc2nccs2)cc1,-,0,-,0,?,0
COc1cc(C(=O)Nc2nc3ccccc3[nH]2)cc(OC)c1OC,10µM,0,10µM,0,?,0
Cc1ccc(NC(=S)N2CCN(c3ccccc3F)CC2)c(C)c1,8.91µM,0,7.08µM,0,0,0

# Screening data: PubChem BioAssay, National Center for Advancing Translational Sciences (NCATS)
